# Measurements from PubChem BioAssay (NCATS).
# Inconclusive results are not listed. A call without a number means that no potency is given here. Active and inactive are the calls of the source. Calls follow the shape of the dose curve; as a rule, active = well fitted inhibition curve with a large enough effect; inconclusive = small, poorly fitted or top-dose-only effect; inactive = no such curve, though single readings can be large or run the other way.
# Molecular target: Retinaldehyde dehydrogenase 3 (Homo sapiens) (UniProt P47895)
# Test: qHTS for Inhibitors of the Aldehyde Dehydrogenase Family (ALDH1A3) Primary screen (AID 2061315)
# Details: ALDH inhibition qHTS; series mostly up to 56 µM
row,Structure (SMILES),Potency
1,NC(=O)C1CCN(c2nc(-c3ccc(-c4ccccc4)cc3)cs2)CC1,inactive
2,N#Cc1ccc(N2CCN(S(=O)(=O)c3ccc4c(c3)CC(=O)N4)CC2)cc1,inactive
3,O=C(Nc1cccc(Cc2ccccc2)n1)c1ccc(-c2cccc([N+](=O)[O-])c2)o1,inactive
4,Cc1csc(CNc2ncnc3cc(-c4ccc5c(c4)OCO5)ccc23)n1,inactive
5,NC(=O)c1cccc(-c2cnc3c(O)ccc(C(=O)O)c3c2)c1,inactive
6,CC(C)(C)C(=O)N1CCN(c2cccc(Nc3nn4c(=O)c5ccccc5nc4s3)c2)CC1,inactive
7,CC(=O)Nc1ccc(OCc2cccc(-c3nc4ccccc4c(=O)n3Cc3ccco3)c2)cc1,inactive
8,Cc1c(C(=O)OC[C@H]2CCCO2)[nH]c2c1C(=O)CC(c1ccco1)C2 (some centres not stated),inactive
9,S=C(NCCCc1cnc[nH]1)NCCCN(Cc1ccccc1)c1ccc(Br)cn1,inactive
10,COc1ccc(C(=O)c2ccc(-c3no[n+]([O-])c3C#N)cc2)cc1,inactive
11,Cc1ccn2c(Nc3ccc4c(c3)OCO4)c(-c3ccccn3)nc2c1,inactive
12,O=C(Nc1sc2c(c1-c1nc3ccccc3s1)CCNC2)C(F)(F)F,inactive
13,N#Cc1cccc(OC2=NS(=O)(=O)c3ccccc32)c1,inactive
14,FC(F)(F)c1ccccc1-c1nc(NCc2ccc(-c3ccccc3)cc2)c2ccccc2n1,inactive
15,O=C1CCCC2=C1C(c1cccnc1Br)N=C(Nc1nc3ccccc3o1)N2 (configuration not stated),inactive
16,O=C1Cc2cc(S(=O)(=O)N3CCN(c4ccc(Br)cc4)CC3)ccc2N1,inactive
17,CN(Cc1ccco1)Cc1ccc(O)c2ncccc12,inactive
